# Reference: PubChem BioAssay (NCATS)
# Results filed as inconclusive are left out. Entries that show only a call come without a potency. Unmarked numbers belong to inactive results. Calls of active or inactive are those of the source. Calls come from the whole dose curve; as a rule, active = well fitted cell-killing curve with a large enough effect; inconclusive = small, poorly fitted or top-dose-only effect, or effect the other way; inactive = flat fitted curve, though single readings scatter.
# Tested on: CAOV3
# Experiment: Primary qHTS to identify gynecologic anti-cancer compounds using libraries of approved drugs and bioactive compounds (AID 1345084); note: nearly all actives have a fitted effect of over 55% in size
# Conditions: Gynecologic cancer cell panel viability, ATPlite luminescence, 48 h; series mostly up to 57.5 µM
# Text: National Center for Advancing Translational Sciences [NCATS] Assay Overview: Chemotherapeutic drug responses vary from cancer to cancer and from patient to patient. These variations could be caused by a number of factors including patient genomic background, tumor mutations, tumor heterogeneity, and aspects of drug treatment. Chemotherapeutic drug resistance is also a common issue and can lead to ineffective treatment and patient death. Here we have profiled the cell killing effects of thousands of compounds to characterize the responses in three gynecological cancers, identify cancer-selective compounds, and understand the diversity of responses to these compounds from pan-cancer suppressors to single cell line selective compounds. In this assay, we screened a 7,914 compound drug library that included approved drug and bioactive compounds in six ovarian, three cervical, and […] placental cancer cell lines using the ATPlite assay for cell viability. […] The cervical cancer cell lines included HeLa, Ca Ski, and C-33 A. The placental cancer cell lines included JEG-3. HEK 293T cells were used as the control cell line to determine the selectivity index. ATPlite is a luminescence based assay reliant on the conversion of a luciferase substrate to light in the presence of ATP. As a cytotoxic compound will suppress growth and decrease the number of cells, the concentration of ATP will decrease, and less light signal will be detected in the well.
# Assay Protocol Summary: 1,000 cells in 4 uL of media were dispensed into white, solid bottom 1536-well plates using a Multidrop Combi (Thermo Scientific). The Assay plates were incubated for 16 hours at 37 C with 5% CO2 in assay plates, followed by the addition of 23 nL of DMSO or drug dissolved in DMSO. Each compound was assayed in five concentrations (0.092, 0.46, 2.3, 11.5, and 57.5 uM), using the automated Wako 1536 Pin Tool workstation and incubated at 37 C with 5% CO2 48 hours. 4 uL of ATPlite, the ATP monitoring reagent, was then added to the each well of the assay plates using the Multidrop Combi reagent dispenser followed by incubation for 15 minutes at room temperature. The resulting luminescence was measured using the ViewLux plate reader.
# Potency is the fitted concentration of half-maximal effect.
Structure (SMILES),Potency,"activity change, negative = cytotoxicity"
C=C[C@@]12COC(=O)C(=C)C1[C@@H](O)[C@H](C(=C)C(=O)OC)[C@@H](OC(=O)C(=C)CO)C2 (stereo not given in full),inactive,
CCOc1ccc(NC(=S)N2CCC(C(O)(c3ccccc3)c3ccccc3)CC2)cc1,inactive,
C/C=C/c1ccc2oc(-c3ccc(O)c(OC)c3)c(C)c2c1,inactive,
CC[C@@H](O)C[C@@H]1C(C)=C[C@@H]2CCCC[C@@H]2[C@@]1(C)C(=O)O,inactive,
C=C[C@H]1[C@H](O[C@@H]2O[C@H](CO)[C@@H](O)[C@H](O)[C@H]2O)OC=C(C(=O)OC)[C@H]1C/C=C(/C=O)[C@@H]1C(C(=O)OC)=CO[C@@H](O[C@@H]2O[C@H](CO)[C@@H](O)[C@H](O)[C@H]2O)[C@@H]1C=C,inactive,
COC(=O)C[C@H]1C(C)(C)[C@H](OC(C)=O)C2CC3=C4CC(=O)O[C@@H](c5ccoc5)[C@]4(C)CCC3[C@@]1(C)C2=O (stereo not given in full),inactive,
CC1=CC(=O)CC(C)(C)[C@H]1/C=C/C(CO)O[C@@H]1O[C@H](CO)[C@@H](O)[C@H](O)[C@H]1O (stereo not given in full),inactive,
CC1(C)C[C@H](O)C[C@@]2(C)OC(=O)C=C12,inactive,
CC1(C(=O)O)CCCC2(C)C3=CCC4CC3(CCC12)CC4CO (stereo not given),inactive,
C/C=C1\[C@H](O[C@@H]2O[C@H](CO)[C@@H](O)[C@H](O)[C@H]2O)OC=C(C(=O)OC)[C@H]1CC(=O)OC[C@H]1O[C@@H](OCCc2ccc(O)cc2)[C@H](O)[C@@H](O)[C@@H]1O,inactive,
C=CC(=O)Nc1cc(Nc2ncc(Cl)c(-c3c[nH]c4ccccc34)n2)c(OC)cc1N(C)CCN(C)C,17800 nM (active),
CC1CCC2(OC1)OC1CC3C4CCC5C[C@@H](O[C@@H]6O[C@H](CO[C@@H]7OC[C@@H](O)[C@H](O)[C@H]7O)[C@H](O)[C@H](O)[C@H]6O)CC[C@]5(C)C4CC[C@]3(C)C1C2C (stereo not given in full),inactive,
Cc1cc2c(c(=O)[nH]1)OC(C(O)CC(C)C)O2 (stereo not given),inactive,
CO[C@H]1/C=C/C=C/C=C/C[C@H](OC(=O)[C@@H](C)NC(=O)C2CCCCC2)[C@H](C)[C@@H](O)/C(C)=C/CCc2cc(O)cc(c2)NC(=O)C1,inactive,
Nc1ncnc2c1nc(N)n2[C@@H]1O[C@H](CO)[C@@H](O)[C@H]1O,1260 nM (active),
C[C@@H]1O[C@@H](O[C@H]2[C@H](O[C@H]3[C@H](O[C@H]4CC[C@@]5(C)C(CC[C@]6(C)C5CC=C5[C@@H]7CC(C)(C)C[C@@H](O)[C@]7(C)CC[C@]56C)[C@@]4(C)CO)O[C@H](C(=O)O)[C@@H](O)[C@@H]3O)OC[C@H](O)[C@@H]2O)[C@H](O)[C@H](O)[C@H]1O (stereo not given in full),,0% [at 11.6 µM]
COCCOc1cnc2ccn([C@H](C)c3nnc4c(F)cc(-c5cnn(C)c5)cn34)c(=O)c2c1,inactive,
C[C@@H]1O[C@@H](O[C@H]2[C@H](O)[C@@H](O)[C@H](O[C@H]3[C@H](O[C@H]4CC[C@@]5(C)C(=CC[C@@H]6C5CC[C@]5(C)[C@@H]7[C@H](C[C@@H]65)O[C@]5(CC[C@@](C)(CO[C@@H]6O[C@H](CO)[C@@H](O)[C@H](O)[C@H]6O)O5)[C@H]7C)C4)O[C@H](CO)[C@@H](O)[C@@H]3O)O[C@@H]2CO)[C@H](O)[C@H](O)[C@H]1O (stereo not given in full),,-9.22% [at 11.6 µM]
CC1OC2OC(=O)C3(C)CC4=C(CO)C5=C(CC(=O)C4(C)C(C1=O)C23)C(C)(C)OC(=O)C5 (stereo not given),inactive,
CCc1cc(CN2CC(C(=O)O)C2)sc1-c1noc(-c2ccc(Oc3ccccc3)cc2)n1,inactive,

Structure (SMILES),Potency,"activity change, negative = cytotoxicity"
NC(=O)c1cccc(-c2cc(OC(=O)NC3CCCCC3)ccc2O)c1,inactive,
CC1CCC2(C=O)C(CO)=CCCC2C1(C)CC(=O)O (stereo not given),inactive,
COC(=O)C1=CO[C@@H](O[C@@H]2O[C@H](CO)[C@@H](O)[C@H](O)[C@H]2O)[C@@H]2[C@@](C)(O)[C@@H](OC(=O)/C=C/c3ccc(O)cc3)C[C@]12O,inactive,
CC(/C=C/C1=CC2=CC(=O)C(C)(O)C(O)C2=CO1)=C\C(C)CCO (stereo not given),inactive,
C=C1CCC2C(C)(C)CCC[C@]2(C)[C@H]1C/C=C(\CO)C(=O)C(=O)O (stereo not given in full),inactive,
CCOCc1nc2c(N)nc3ccccc3c2n1CC(C)(C)O,inactive,
O=C(Cc1ccc(-c2ccccc2)cc1)NC1CCC1,inactive,
CC(=O)SCC(=O)c1ccc(NS(=O)(=O)c2ccc(OCCCN(C)C)cc2)nc1,inactive,
C[C@H](Nc1ncnc2nc[nH]c12)c1cc2ccc(F)cc2nc1-c1ccccn1,inactive,
O=C(NCc1ccc(S(=O)(=O)c2cc(F)cc(F)c2)cc1)c1ccc2nccn2c1,316 nM (active),
CC(=O)N1CCN(Cc2ccc([C@H](C)Nc3nccc(N4C(=O)OC[C@@H]4C(C)C)n3)cc2)CC1,inactive,
COC(=O)[C@@]1(c2ccc(C)cc2)C[C@H]1CN1CCC(O)(c2ccccc2)CC1,inactive,
CN(CCc1ccc(Nc2ncc(-c3cccnc3)s2)cc1)Cc1ccccc1,inactive,
COC(C(=O)N1Cc2[nH]nc(NC(=O)c3ccc(N4CCN(C)CC4)cc3)c2C1)c1ccccc1 (stereo not given),1410 nM (active),
CC1(C)CC[C@]2(C(=O)O[C@@H]3O[C@H](CO)[C@@H](O)[C@H](O)[C@H]3O)CC[C@]3(C)C(=CCC4[C@@]5(C)CC[C@H](O[C@@H]6O[C@H](C(=O)O)[C@@H](O)[C@H](O[C@@H]7O[C@H](CO)[C@H](O)[C@H](O)[C@H]7O)[C@H]6O)C(C)(C)C5CC[C@]43C)C2C1 (stereo not given in full),,0.89% [at 11.6 µM]
C=C[C@H]1[C@H](O[C@@H]2O[C@H](CO)[C@@H](O)[C@H](O)[C@H]2O)OC=C(C(=O)OC)[C@H]1CC(=O)O,inactive,
OC[C@H]1O[C@@H](OCCc2ccc(O)cc2)[C@H](O[C@@H]2OC[C@](O)(CO)[C@H]2O)[C@@H](O)[C@@H]1O,inactive,
O=C1NC(=O)C(c2cn3c4c(cccc24)CCC3)C1c1c[nH]c2ccccc12 (stereo not given),inactive,
NC(=O)c1csc(C2OC(CO)C(O)C2O)n1 (stereo not given),inactive,
C=CCC1=C[C@]2(OC)[C@H](C)[C@@H](c3ccc(O)c(OC)c3)O[C@]2(OC)CC1=O,inactive,
